Sampled rows, rich in hits. Any-hit rate of the full collection: about 7.9%.
MARV entry inh: Marburg virus entry inhibition; Marburg virus pseudotyped entry inhibition, cell reporter; 1.8% of 300,000 active; Potency, µM (top dose mostly 37.8 µM), for the others: at the top dose activity change, negative = inhibition, usual class: inhibitors; AID 540276; calls by dose curve; tested in HEK293 cells; further: potency means the concentration at half of the fitted maximal effect
FMDV antiviral: antivirals against foot and mouth disease virus | AID 1159524 | 1.2% of 410,000 active | FMDV antiviral cell-based qHTS | Potency, µM (top dose mostly 57.9 µM), inactives show at the top dose activity change, negative = inhibition, most hits filed as inhibitors; calls by dose curve; tested in HEK293T cells; further: read-out not given here; potency means the concentration at half of the fitted maximal effect; nearly all actives have a fitted effect of over 45% in size
HCMV inh: inhibitors of human cytomegalovirus; 4.5% of 410,000 active; activity change, negative = inhibition, % at 57.5 µM; HFF cells, HCMV-luciferase reporter, 72 h; active compounds read low; in the data active means activity change below about -60%; inconclusive means no clear call, values can overlap the other calls; inactive means above about -39%
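After 16 h attachment at 37C, HFF cells received test compound and HCMV-luciferase (1 PFU/cell); reporter luminescence read 72 h later, data normalized against buffer-only and known inhibitor Salinomycin.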
HCV inh: HCV inhibition | Huh7.5.1 HCVcc-Cre infection, luciferase reporter, 44 h | Potency, µM (titrated, usually from 41.8 µM), for inactives: top-dose activity change, negative = inhibition, hits mostly inhibitors | 3.4% of 340,000 active; active means well fitted inhibition curve with a large enough effect; inconclusive means small, poorly fitted or top-dose-only effect, or another doubt; inactive means no such curve, though single readings can be large or run the other way; further: potency means the concentration at half of the fitted maximal effect
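A cell-based infection assay in which seeded cells (1,000 per well) receive test compound after 4 h, are inoculated with HCVcc-Cre at approximately 0.5 moi, and are incubated 44 h before luminescence detection.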
LASV entry inh: Lassa virus entry inhibition; AID 540256; Potency, µM (top dose mostly 37.9 µM), inactives show at the top dose activity change, negative = inhibition, actives largely listed as inhibitors; 1.2% of 300,000 active; Lassa virus pseudotype entry inhibition, cell reporter; calls by dose curve; tested in HEK293 cells; further: potency means the concentration at half of the fitted maximal effect; nearly all actives have a fitted effect of over 50% in size
* hit, by the source's call; ? = inconclusive; nt = not tested or not shown; + = active, no number; [ ] = remark or other dose. On the % scale 0 is the no-effect control and ±100 the full control effect.

SMILES	MARV entry inh	FMDV antiviral	HCMV inh	HCV inh	LASV entry inh
O=C(CN1C(=O)c2ccccc2C1=O)c1ccccc1	-6%	25%	36	5%	-1%
CCOc1ccccc1NC(=O)c1cccc(NC(=O)CC(c2ccccc2)c2ccccc2)c1	?	-11%	?	?	?
CCOc1ccccc1CNc1nc2nc(C)c(CC(=O)OC)c(=O)n2[nH]1	-5%[46.1 µM]	6%	12	nt	-8%[46.1 µM]
Cc1cnc(C(=O)Nc2ccc(C)c(S(=O)(=O)N3CCCCC3)c2)cn1	?	-2%	0	10%	4%
O=[N+]([O-])c1ccc(O)c2cccnc12	13%	-13%	-10	?	0%[46.1 µM]
Cc1cc(C(=O)Nc2cccc(NC(=O)c3ccco3)c2)ccc1[N+](=O)[O-]	12%[46.1 µM]	2%	-82*	?	-27%[46.1 µM]
O=C(CN1C(=O)c2ccccc2C1=O)NC1CCS(=O)(=O)C1 (stereo not given)	nt	9%	2	nt	nt
COc1cccc(N2CCN(C(=O)CCCCCNc3nc(=S)[nH]c4ccccc34)CC2)c1	?	25µM*	-62*	11µM*	-18%
COCC1=Cc2cc3c(cc2C(C(C(=O)OC)C(=O)OC)N1C(=O)OC)OCO3 (stereo not given)	-18%[14.2 µM]	nt	nt	nt	nt
Cc1ccc(/C=C/c2nc3ccccc3c(=O)[nH]2)cc1	nt	16µM*	47	12%	nt
Cc1nc(Nc2nc(CSc3nc4ccccc4[nH]3)cc(=O)[nH]2)nc2ccccc12	13µM*	?	-103*	?	?
O=C(Cn1cnc2c(oc3nc4c(cc32)CCCC4)c1=O)Nc1cccc(Cl)c1	5%[46.1 µM]	11%	34	25µM*	2%
Cc1cc(C)cc(NC(=O)CSc2oc(-c3ccco3)nc2S(=O)(=O)c2ccc(Cl)cc2)c1	?	-1%	-62*	nt	0%[46.1 µM]
CC(Oc1ccc(Cl)cc1Cl)c1ccnc2nc(N3CCOCC3)nn12 (stereo not given)	?	?	-77*	-23%	-6%[46.1 µM]
O=C(/C=C\Nc1cccc(F)c1)c1cccs1	?	-36%	70	6%	11µM*
C=C1C(=O)O[C@H]2C1CC[C@@](C)(O)C13C=CC(C)(C21)C1(C3)C(=O)O[C@@H]2C3C(C)=CCC3[C@](C)(O)C[C@H](OC(C)=O)C21 (stereo not given in full)	-45%	-24%	-90*	1%	?
CCn1c(C(=O)NCc2ccc(F)cc2)cc2oc3ccccc3c21	3.5µM*	0%	-69*	nt	?
N=C1C(c2nc(-c3ccc(Br)cc3)cs2)=C(O)CN1NC(=O)c1ccc([N+](=O)[O-])cc1	-19%[46.1 µM]	-2%	-102*	2%	0%
Cc1cc(C(=O)NCC2CCC3(CCN(Cc4ccc5ccccc5c4)CC3)O2)n(C)n1 (stereo not given)	nt	-29%	nt	nt	nt
CC(/C=C/c1ccccc1)=N\Nc1ccccc1[N+](=O)[O-]	?	21%	-73*	-15%	-4%[46.1 µM]
COc1ccccc1N1CCN(C(=O)c2cnn(-c3ccc(F)cc3F)c2C2CCNCC2)CC1	nt	-6%	-8	nt	9%[46.1 µM]
CCc1ccc(N2CC(C(=O)N/N=C/c3cc([N+](=O)[O-])ccc3O)CC2=O)cc1 (stereo not given)	-3%[46.1 µM]	-6%	?	?	7.1µM*
CCCCOc1ccc(CCN)cc1Cl	?	31%	-60*	?	6%
CC(=O)N1CCC2(CCCN(C(c3ccccc3)c3ccccc3)C2)CC1	nt	-24%	nt	nt	nt
O=C1C(n2ccc3ccccc32)c2cc(Cl)ccc2N1Cc1ccc(Cl)nc1 (stereo not given)	nt	nt	-31	nt	nt
SMILES	MARV entry inh	FMDV antiviral	HCMV inh	HCV inh	LASV entry inh
O=C(CCc1ccccc1)Nc1cccc(S(=O)(=O)N2CCOCC2)c1	nt	13%	0	?	nt
Cc1ccc(Cl)cc1N1CCN(C(=O)c2ccccc2SCC(=O)N2CCCC2)CC1	nt	?	-13	11µM*	nt
CCN(CC)c1ccc(/C=C(\C#N)c2ccccn2)cc1	?	-44%	nt	14µM*	5.8µM*
COc1ccccc1/C=C/c1nc(C#N)c(NCC(C)C)o1	-41%[46.1 µM]	-4%	-70*	nt	?
CC1=NNC(=O)/C1=C\c1cn(-c2ccccc2)nc1-c1ccc(Cl)cc1	?	10µM*	-102*	?	?
CC1(C)CN(c2ccccc2)C(=O)[C@@H]1CC(=O)Nc1ccccc1	nt	nt	nt	nt	7%[46.1 µM]
COc1cccc(-c2nc(CS(=O)(=O)CC(=O)NC3CCCC3)c(C)o2)c1	?	?	-21	?	4%[46.1 µM]
CN1C(=O)[C@H](Cc2ccc([N+](=O)[O-])cc2)NC1=S	0%[46.1 µM]	5%	-72*	1%	?
CCN(CC)S(=O)(=O)c1ccc(OC)c(NC(=O)CC2CCCC2)c1	6%[46.1 µM]	23%	-18	9%	-3%
CC1CCc2sc3ncnc(N4CCOCC4)c3c2C1 (stereo not given)	8%	?	?	10µM*	-3%
CCOC(=O)c1c(NC(=S)Nc2ccccc2)sc(C)c1C	3%	nt	-21	2%	-9%
Cc1ccc(Cn2cnc3c(cnn3C(C)(C)C)c2=O)cc1	nt	25µM*	?	11µM*	nt
O=C(CCCN1C(=O)/C(=C/c2cccs2)SC1=S)Nc1ccccc1O	?	-2%	-91*	?	-17%
CN1/C(=C/C(=O)CSc2ccccc2C(=O)O)C(C)(C)c2ccccc21	nt	0%	20	12%	nt
Cc1ccc(CCNC(=O)c2cccc(Nc3nc4ccccc4nc3-n3nc(C)cc3C)c2)cc1	5%[46.1 µM]	4%	-1	nt	1%[46.1 µM]
CC(C)c1ccc(N(C(=O)c2snc(C(N)=O)c2N)C(C(=O)NC2CCCC2)c2ccncc2)cc1 (stereo not given)	?	-3%	-5	?	-30%[46.1 µM]
COc1ccc(COC(=O)N/N=C2/C[C@@H](O)[C@@H](O)[C@@H]3[C@@H]4C(=O)N(c5cccc(Oc6ccccc6)c5)C(=O)[C@H]4CC[C@@H]23)cc1	9%[14.2 µM]	nt	nt	nt	nt
CN=C(NC1CCCCC1)c1ccc(Cl)cc1	?	-20%	-60*	24%	-4%
Cc1ccccc1N(C(=O)CCC(=O)Nc1ccccn1)C(C(=O)NC(C)C)c1ccc(O)cc1 (stereo not given)	7.1µM*	0%	109	7%	-3%
Cc1ccccc1C(OCCN(C(C)C)C(C)C)c1ccccc1 (stereo not given)	?	?	?	-2%	4µM*
COc1ccc(C(=O)Nc2cccc(/C(C)=N\NC(=O)c3ccoc3C)c2)cc1OC	16%[46.1 µM]	-1%	106	?	?
NCCC(=O)N[C@H](Cc1cnc[nH]1)C(=O)O	nt	1%	nt	nt	nt
O=C(Nc1ccc(N2CCOCC2)c(Cl)c1)c1ccc([N+](=O)[O-])o1	nt	0%	-102*	11µM*	nt
Cc1ccc(Cl)cc1Nc1nc(-c2sc(NC(=O)c3ccco3)nc2C)cs1	nt	1%	?	8.9µM*	nt
COc1cccc(SCc2noc(C(=O)NCCCN3CCOCC3)c2C(=O)NCCCN2CCOCC2)c1	nt	-16%	-30	-10%	nt
CCCCC[C@@H](C)N1C[C@H](COCc2ccccc2)Oc2cc(N3CCC[C@H]3COC)ccc2S1(=O)=O	nt	14%	17	nt	nt
CC(C)(C)[Si](C)(C)OCc1ccc(-c2c3c(cc4ccc(Cl)cc24)CCC3=O)cc1	nt	nt	1	nt	nt
Cc1ccc(C(=O)N2CCCCC2)cc1NC1=C(Cl)C(=O)N(Cc2ccccc2)C1=O	nt	?	-66*	?	nt
O=C(CCC1CCN(C(=O)Cc2c(F)cccc2F)CC1)NC1CC1	nt	-15%	-4	8%	nt

Source: PubChem BioAssay
